Measured values taken from PubChem BioAssay AID793 (The Scripps Research Institute Molecular Screening Center, 2007).
The whole screen tested about 140,000 compounds, of which about 1,400 (1%) were called active. Rule as the data show it: active = inhibition above about 17%; inactive = the rest. This excerpt belongs to a sample that is enriched for actives.

target: Neuropeptide Y receptor type 2 (Homo sapiens) (UniProt P49146); assay: blockers of human neuropeptide Y Y2 receptor – cell-based, primary screen (AID 793); settings: NPY-Y2 expressing cells, antagonist mode; at 2.7 µM; hits give high values;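 also: 0% = vehicle with agonist challenge and 100% = reference antagonist with challenge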
Sequence (P49146 whole entry, looked up): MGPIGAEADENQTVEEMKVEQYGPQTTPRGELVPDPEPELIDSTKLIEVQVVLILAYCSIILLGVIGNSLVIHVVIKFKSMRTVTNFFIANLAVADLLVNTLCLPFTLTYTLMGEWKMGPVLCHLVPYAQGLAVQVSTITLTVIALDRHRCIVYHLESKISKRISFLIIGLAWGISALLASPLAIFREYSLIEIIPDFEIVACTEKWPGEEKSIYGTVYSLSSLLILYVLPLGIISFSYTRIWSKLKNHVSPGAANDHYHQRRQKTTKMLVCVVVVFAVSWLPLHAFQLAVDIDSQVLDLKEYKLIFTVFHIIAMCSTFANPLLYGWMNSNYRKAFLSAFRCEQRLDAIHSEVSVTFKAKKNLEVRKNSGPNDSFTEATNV

inhibition, active:
C=CCSc1nc2c(c(=O)[nH]1)C(C(C)C)C(C#N)=C(N)O2 (stereo not drawn) 121%, c1ccc(-c2cc3c(NCC4COc5ccccc5O4)ncnc3s2)cc1 (stereo not drawn) 22.8%, N#Cc1ccc(N2Cc3ccccc3/C2=N/C(=O)Nc2ccc(Cl)cc2)cc1 108%, COc1ccc2c(c1)C(C)=CC(C)(C)N2C(=O)CNCc1ccc2c(c1)OCO2 26.6%, O=C1CC(c2cccc(Cl)c2)CC(O)=C1C=Nc1ccccc1 (stereo not drawn) 18.4%, CCC(c1nnnn1C1CCCC1)N(Cc1cccs1)Cc1cc2cccc(C)c2[nH]c1=O (stereo not drawn) 18%, Cc1cccc(OCC(O)Cn2c(=N)n(CCN3CCOCC3)c3ccccc32)c1 (stereo not drawn) 19.8%, N=c1n(CCc2ccccc2)c2ccccc2n1Cc1ccccc1F 23.1%, COc1ccccc1N(C(=O)Cn1nnc2ccccc21)C(C(=O)NCc1ccco1)c1ccc(C)o1 (stereo not drawn) 26.2%, CCN1CCN(c2ccc([N+](=O)[O-])cc2C(=O)c2ccc(Cl)cc2)CC1 22.2%, Cc1cc(C)c2c(-n3cccc3)c(NC(=O)OCc3ccccc3)sc2n1 24.7%, CCN1CCN(c2c(Cl)cccc2NC(=O)c2ccc(Br)o2)CC1 31.1%, O=S(=O)(Cc1cc(Sc2ccccc2)nc(-c2ccccc2)n1)c1ccccc1 32.1%, O=C(Oc1ccccc1)Oc1ccc2c(c1)oc(=O)c1ccccc12 23.1%, C=CCNCCCCOc1ccccc1 28.3%, COc1ccc(-c2cc(C(=O)n3cnc4ccccc43)c3ccccc3n2)cc1 58.8%, O=C(CN1C(=O)NC(Cc2ccccc2)(Cc2ccccc2)C1=O)NCC1CCCCC1 80.5%, N=c1c2c(-c3ccccc3)c(-c3ccccc3)n(Cc3ccccc3)c2ncn1CCCO 72.4%, CCOc1ccc(S(=O)(=O)NCCSc2ccccc2)cc1 20.6%, CCOC(=O)C(C)Sc1nc2ccccc2c(=O)n1CC1CCCCC1 (stereo not drawn) 18.5%

inhibition, inactive:
Cc1cccc2cc(CN(Cc3ccc4c(c3)OCO4)Cc3nnnn3C3CCCC3)c(=O)[nH]c12 -0.14%, CCOC(=O)c1c(C)n(C)c2ccc(OC)c(NS(=O)(=O)CC)c12 -1.01%, COc1ccc(C(=O)Nc2c(Cl)cc(Cl)cc2C(=O)N2CCC(C)CC2)cc1 3.91%, O=C(c1cncc(Br)c1)N1CCN(c2ccc([N+](=O)[O-])cc2)CC1 0.95%, Cc1ccc(CC(=O)Nc2ccc(OC(F)F)c(Cl)c2)cc1C 1.54%, CC1CCN(C(=S)NC2CC3CCC2C3)CC1 (stereo not drawn) 1.13%, CCn1nc(C)c(/C=N/NC(=O)Cc2ccc(Cl)cc2)c1C 2.23%, COc1ccc(OCCCC(=O)NCCc2ccccc2)cc1 4.05%, COc1ccccc1N1CCN(CC(=O)NC(=O)NCc2ccco2)CC1 2.56%, CCCC(=O)Nc1ccc(Cl)c(NC(=O)c2ccc(Br)o2)c1 -1.21%, O=C(CNC(=O)C(c1ccccc1)c1ccccc1)N/N=C\c1ccc2c(c1)OCO2 9.72%, Cc1ccc(Cn2c(NC(=O)c3ccco3)nc3ccccc32)cc1 15.8%, O=S(=O)(NCCSc1ccccn1)c1ccc(Cl)cc1 6%, CCCCOc1ccc(C(=O)NCc2ccncc2)cc1 -1.04%, CCCC(=O)C1CCN(Cc2ccccc2)CC1 0.89%, Cc1cc(=O)oc2cc(OCC3CC(c4ccccc4Cl)=NO3)ccc12 (stereo not drawn) 10.7%, COCc1nc2ccccc2n1Cc1ccccc1Br 4.55%, COc1ccc2c(c1)C(C)=CC(C)(C)N2C(=O)Nc1ccccc1 0.85%, CCOc1ccc(NC(=O)c2ccc(CSc3nnnn3C)cc2)cc1 1.22%, O=C(CNC(c1ccccc1)c1ccccc1)Nc1ccc(F)cc1 7.16%, CCC(C)(C)NC(=O)c1cc([N+](=O)[O-])ccc1N1CCCCC1 0.52%, C/C(=N\NC(=O)CNC(=O)C(c1ccccc1)c1ccccc1)c1ccc(C)cc1 1.86%, O=C(NC1CCN(Cc2ccccc2)CC1)c1c(F)cccc1F 0.52%, Cc1ccc(Sc2cc(N3CCOCC3)nc(-c3ccccc3)n2)cc1 -0.14%, Cc1cc(C)cc(OCC(=O)Nc2nc3ccc([N+](=O)[O-])cc3s2)c1 1.9%, C=CCNC(=O)CCCOc1cccc(C)c1 1.38%, OCCCN1c2ccccc2Nc2nnc(-c3ccccc3)cc21 3.77%, Cc1ccc(N(NC(=O)C(C)(C)O)C(=O)c2ccccc2)cc1C 2.31%, CCCCOC(=O)Nc1sc2nc(C)cc(C)c2c1-n1cccc1 4.45%, COc1ccccc1C(=O)Nc1ccc(NC(=O)c2ccco2)c(C)c1 -1.27%, Cc1ccc(C)c2[nH]c(=O)c(CCNC(=O)c3cccs3)cc12 2.37%, C/C(=N\Nc1ncc(Cl)cc1Cl)c1ccc(S(=O)(=O)NCc2ccco2)cc1 2.79%, Cc1ccc(NC(=O)NC(=O)CSc2nnc(-c3ccc(OC(F)F)cc3)n2N)c(C)c1 0.74%, CCN1CCC2(CC1)N=C(c1ccc(F)cc1)C(=S)N2C(=O)c1ccc(C)cc1 1.56%, NC(=O)CC[C@@H]1NC(=O)[C@H](CO)NC(=O)c2cc([N+](=O)[O-])cc(I)c2NCC[C@@H](C(N)=O)NC1=O 0.11%, CCOc1ccccc1NC(=O)CCc1ccc(C)o1 1.25%, O=C(Nc1nnc(C2COc3ccccc3O2)o1)c1ccc(F)cc1 (stereo not drawn) 7.93%, COc1ccc(/C=N/N=C/c2c[nH]c(=O)c(C#N)c2Nc2ccccc2)cc1 3.81%, O=C(CN1C(=O)NC2(CCCCCC2)C1=O)NCc1cccs1 -3.2%, COc1ccc(/C=N/NC(=O)c2ccccc2)cc1OS(=O)(=O)c1ccccc1 0.26%, COc1ccnc(Oc2ccccc2)n1 1.08%, CC1CCCCN1CC(=O)NCc1ccc2c(c1)OCO2 (stereo not drawn) 1.99%, Cc1ccc(NC(=O)CC2S/C(=N/N=C3\CCCc4ccccc43)NC2=O)cc1 (stereo not drawn) -0.03%, CCNc1ccc(C(=O)OCC(=O)N2c3ccccc3NC(=O)C2(C)C)cc1[N+](=O)[O-] 0.27%, Cc1ccc(NC(=O)CCOc2ccccc2)cc1S(=O)(=O)Nc1ccccc1Cl 0.14%, CN(C)CCNC(=O)/C(=C/c1cccc([N+](=O)[O-])c1)NC(=O)c1ccccc1 1.28%, COc1ccc(CCNC(=O)CSc2nnc(-c3cccc(F)c3)o2)cc1OC -1.35%, CC(C)(C)NC(=O)NC(=O)COC(=O)Cn1c(C(F)(F)F)nc2ccccc21 6.71%, CCOC(=O)Cc1csc(SCC(=O)NC(C)C23CC4CC(CC(C4)C2)C3)n1 (stereo not drawn) 5.04%, COc1cc(Cl)c(C)cc1NC(=O)[C@@H]1CCCN1C(=O)c1cccs1 6.63%, COc1cc(OC)c(NC(=O)c2ccc(Br)o2)cc1Cl -1.32%, COc1cc(C(=O)Nc2oc(-c3ccccc3)c(-c3ccccc3)c2C#N)cc(OC)c1OC 0.05%, CCCC(C)C(=O)OCC(=O)Nc1c(Br)cc(C)cc1Br (stereo not drawn) 3.68%, COc1cc(/C=C/C(=O)O)cc(S(=O)(=O)Nc2ccccc2SC)c1OC 1.33%, Cc1ccc(C(=O)CS(C)(=O)=O)cc1 4.03%, O=C(CCN1C(=O)c2ccccc2C1=O)Nc1ccncc1 1.5%, COc1ccc(/C(N)=N/OC(=O)Cc2ccccc2)cc1 4.03%, COCCNC(=O)c1onc(CSc2cccc(C)c2)c1C(=O)O 5.73%, Cc1ccc(CN2CCN(/N=C/c3cccnc3)CC2)c(C)c1 2.92%, O=[N+]([O-])c1ccc(N2CCN(c3ccc(O)cc3)CC2)c(Cl)c1 -2.81%, Cc1nn2c3ccccc3nc2n(C)c1=O 10.8%, Cc1cnc(NC(=O)CSc2nnc(-c3ccc(Cl)cc3Cl)n2N)s1 0.61%, C/C(=C/C(=O)N1CCN(C)CC1)C(=O)O 1.55%, CCC1(CC)Cc2ccccc2-c2nc3ccccc3c(=O)n21 7.5%, Cc1nc2ccccc2cc1C(=O)N/N=C/c1ccc([N+](=O)[O-])cc1 -0.48%, CC(=O)Nc1nonc1-c1nc2ccccc2n1Cc1ccccn1 0.29%, NC(=O)CC[C@@H]1NC(=O)[C@@H]2CCCN2C(=O)c2cc([N+](=O)[O-])cc(F)c2NCCC[C@@H](C(N)=O)NC1=O -1.38%, COc1ccc(N2CCN(Cc3nnc(-c4ccccc4)o3)CC2)cc1 3.16%, O=C(Nc1ccccc1)N1CCN(Cc2ccccc2)CC1 0.29%, Cc1cccc(OCCNC(=O)CSc2ccc(C(F)(F)F)cc2[N+](=O)[O-])c1 12.7%, O=S(=O)(O)c1nc2ccccc2n1Cc1ccc(Cl)cc1 3%, Cc1nc2nc3c(cn2n1)C(=O)CC(c1ccccc1)C3 (stereo not drawn) 2.84%, CCOC(=O)c1ccc(N/C(=N/S(=O)(=O)c2ccccc2)c2ccccc2)cc1 0.02%
